Hits are enriched below; roughly 2.4% of the tested compounds scored in any of these assays.
Pol iota inh – inhibitors of human DNA polymerase iota; 1% of 390,000 active; Q9UNA4; Potency, µM (titrated, usually from 115 µM), inactives show at the highest dose activity, negative = inhibition, hits mostly inhibitors; Pol iota fluorescent replication assay, 10 min
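Pol iota at 10 nM preincubated 15 min with compounds at room temperature; reaction started with fluorescent substrate, 50 nM final. Fluorescence read kinetically at 0 and 10 min; buffer-only wells as negative control.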
FEN1 inh – inhibitors of human flap endonuclease 1. Potency, µM (doses to about 114 µM), for the others: at the top dose activity change, negative = inhibition, most hits filed as inhibitors. Recombinant FEN1 flap cleavage, fluorescence, 15 min. AID 588795. P39748. 0.35% of 390,000 active; further: on the % scale 0 is the no-effect control and ±100 the full control effect; nearly all actives have a fitted effect of over 65% in size
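Steps: FEN1 (10 nM) dispensed; compound added by pin tool; 15 min at room temperature; substrate added to 50 nM final; reads at 0 min and 15 min; data normalized and fitted (four-parameter Hill).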
Pol kappa inh – blocks human DNA polymerase kappa activity; Q9UBT6; AID 588579; purified Pol kappa, fluorescent DNA synthesis assay, 10 min; 0.53% of 400,000 active; Potency, µM (series often up to 107 µM), without a hit: at the top dose activity, negative = inhibition, usual class: inhibitors; further: on the % scale 0 is the no-effect control and ±100 the full control effect
Target sequence (Q9UBT6 whole entry, looked up): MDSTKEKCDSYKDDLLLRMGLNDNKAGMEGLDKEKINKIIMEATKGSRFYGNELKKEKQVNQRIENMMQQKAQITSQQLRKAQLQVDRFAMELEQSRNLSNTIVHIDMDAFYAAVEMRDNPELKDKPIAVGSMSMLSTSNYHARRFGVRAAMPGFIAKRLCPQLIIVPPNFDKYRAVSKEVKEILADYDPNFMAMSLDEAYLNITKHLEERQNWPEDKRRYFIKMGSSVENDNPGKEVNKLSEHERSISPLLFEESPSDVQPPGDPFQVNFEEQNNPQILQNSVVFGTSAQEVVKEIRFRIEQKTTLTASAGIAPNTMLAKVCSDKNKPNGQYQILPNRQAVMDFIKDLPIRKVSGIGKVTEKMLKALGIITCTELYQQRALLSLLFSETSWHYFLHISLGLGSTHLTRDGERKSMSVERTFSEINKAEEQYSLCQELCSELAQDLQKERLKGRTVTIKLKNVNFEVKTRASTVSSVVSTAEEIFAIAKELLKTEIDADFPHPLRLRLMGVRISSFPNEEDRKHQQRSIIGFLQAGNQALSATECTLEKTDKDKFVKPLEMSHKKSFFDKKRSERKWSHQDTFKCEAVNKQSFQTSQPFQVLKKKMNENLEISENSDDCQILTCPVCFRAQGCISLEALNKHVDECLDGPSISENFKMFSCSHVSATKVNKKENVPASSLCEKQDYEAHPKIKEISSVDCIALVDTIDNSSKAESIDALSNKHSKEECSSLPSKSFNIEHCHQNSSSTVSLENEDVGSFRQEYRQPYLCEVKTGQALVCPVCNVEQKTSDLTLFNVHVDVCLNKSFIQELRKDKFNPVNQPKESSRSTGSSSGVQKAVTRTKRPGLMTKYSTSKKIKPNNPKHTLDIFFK
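50 nM final substrate added after 15 min RT preincubation of 10 nM Pol kappa with compound; fluorescence read at 0 and 10 min.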
POLB inh – inhibitors of human DNA polymerase beta | P06746 | Pol beta primer extension/strand displacement, fluorescence kinetic | Potency, µM (top dose mostly 114 µM), for inactives: top-dose activity change, negative = inhibition, actives largely listed as inhibitors | 1.3% of 340,000 active | AID 485314; further: on the % scale 0 is the no-effect control and ±100 the full control effect
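Enzyme-only controls used 10 nM Pol beta; buffer lacking enzyme served as negative control. Compound preincubated 15 min, then 50 nM substrate added; 0 and 10 min reads at room temperature.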
Pol eta inh – DNA polymerase eta (human) inhibition. Q9Y253. Potency, µM (top dose mostly 114 µM), without a hit: at the highest dose activity change, negative = inhibition, usual class: inhibitors. 1.2% of 390,000 active. recombinant Pol eta, fluorescent DNA replication assay; further: on the % scale 0 is the no-effect control and ±100 the full control effect
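Fluorescent replication assay: 50 nM final substrate added after a 15 min room-temperature compound preincubation with 10 nM enzyme. Signal taken at 0 min and again at 10 min.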
TDP1 block – inhibitors of human tyrosyl-DNA phosphodiesterase TDP1; Q9NUW8; recombinant TDP1, AlphaScreen DNA substrate cleavage; Potency, µM (doses to about 130 µM), without a hit: at the top dose activity change, negative = inhibition, usual class: inhibitors; 0.28% of 350,000 active; AID 485290; further: on the % scale 0 is the no-effect control and ±100 the full control effect; nearly all actives have a fitted effect of over 40% in size
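E. coli-derived human Tdp1, 1 nM final. Cpd preinc 15 min RT; substrate 15 nM final, 5 min RT; AS bead mix 10 ug/ml final, 10 min RT. Signal loss = tyrosine-FITC cleavage. No-enzyme wells = max signal.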
PGK validate – blocks T. brucei phosphoglycerate kinase. AID 686980. shares compounds with Pol kappa inh. Potency, µM (top dose mostly 57.5 µM), for inactives: at the top dose activity change, negative = inhibition, hits mostly inhibitors. TbPGK coupled GAPDH assay, Kinase-Glo luminescence. 79% of 500 active; further: on the % scale 0 is the no-effect control and ±100 the full control effect; nearly all actives have a fitted effect of over 65% in size
POLI cherry-pick – Human Pol iota inhibitor confirmatory assay. shares compounds with Pol kappa inh. Pol iota primer extension, TAMRA/BHQ fluorescence. Potency, µM, most hits filed as inhibitors. 77% of 1,500 active. AID 720496
An asterisk follows results filed as active; ? = inconclusive; . = no result given; [ ] = dose if it differs, or a comment. The call rests on the fitted dose curve; in most records, active means well fitted curve in the direction sought with a large enough effect; inconclusive means small, poorly fitted or top-dose-only effect, or another doubt; inactive means no such curve, though single readings can be large; an effect the other way counts as inactive or inconclusive. Potency means the concentration at half of the fitted maximal effect.

SMILES	Pol iota inh	FEN1 inh	Pol kappa inh	POLB inh	Pol eta inh	TDP1 block	PGK validate	others
N/C(=N\OC(=O)c1cccs1)c1ccccc1	-6%	-15%	-6%	-1%	-4%	0%	16µM*
CCC(=O)NCCC1CCc2ccc3c(c21)CCO3 (stereo not given)	.	.	-9%[60.1 µM]	.	.	8%[56.1 µM]	.
O=C(CCn1cnc2ccccc2c1=O)NCc1ccccc1Cl	9%	7%	-5%[60.1 µM]	0%	-12%	4%	.
Clc1ccc(-c2nnc3sc(-c4ccc(Br)o4)nn23)c(Cl)c1	9%	1%	-13%	1%	-3%	5%	.
O=C(/C=C/Nc1ccccc1Br)c1ccccn1	2%	-1%	-5%	5%	-15%	2%	?
O=C(O)Cn1cc(/C=C2/NC(=O)N(c3ccc(Cl)cc3)C2=O)c2ccccc21	-2%	15%	-9%	?	-19%	6%	.
COc1cccc(CNC(=O)Cn2nc(C)c3sc4ccccc4c3c2=O)c1OC	-10%	12%	-2%	-16%	-15%	14%	.
N#Cc1c(-c2ccccc2)nc(SCC(=O)NC2CCCCC2)[nH]c1=O	-15%	-14%	1%	38%	9%	1%	.
Cc1nn(-c2nc3ccccc3[nH]2)c(=O)c2ccccc12	29%	-9%	-1%	1%	-9%	-6%	2.9µM*
O=C(O)c1ccc(N/N=C/c2ccc(-c3cc(Cl)ccc3Cl)o2)cc1	?	79µM*	-13%	?	79µM*	71µM*	.	POLI cherry-pick=?
Cc1cc(/C=C(\C#N)C(=O)Nc2ccccc2)c(C)n1-c1cccnc1	65%	-7%	-8%	-26%	-5%	1%	.
CCn1c(C)cc(C(=O)COC(=O)c2ccccc2[N+](=O)[O-])c1C	3%	4%	-5%	.	-19%	8%	15µM*
CC(C)CNc1nc(C#N)nc(Nc2ccccc2)n1	.	.	.	.	.	6%	.
O=C1CC(=O)N(Cc2ccco2)C(=S)N1	?	35µM*	3.2µM*	7.9µM*	3.2µM*	2.5µM*	-97%
Cc1cc(C)c2cc3c(N)c(C(=O)Nc4c(C)[nH]c(=O)[nH]c4=O)sc3nc2c1	?	?	-20%	?	45µM*	2%	.	POLI cherry-pick=?
CCOc1ccc(/C=N/NC(=O)c2[nH]ncc2Br)c(O)c1	21%	-20%	-1%	23%	-7%	-3%	18µM*
CCOc1cc(C(=O)N(Cc2nc(-c3ccc(C)cc3)no2)C(C)C)cc(OCC)c1OCC	?	-26%	-6%	2%	-13%	-5%	.
CC(C1OC(C)(C)C(O)C1O)C1CC[C@@]2(C)C3=CCC4C(C)(C)C(=O)CC[C@]4(C)C3CC[C@@]12C (stereo not given in full)	.	.	-8%[60.1 µM]	.	.	13%[56.1 µM]	.
CCn1c(=N)c(S(=O)(=O)c2ccccc2)cc2c(=O)n3ccccc3nc21	4%	-2%	6%	-1%	-2%	-1%	.
Cc1[nH]n(-c2ccccc2)c(=O)c1C(C[N+](=O)[O-])c1ccccc1Cl (stereo not given)	-11%	-7%	-9%	-28%	-10%	12%	.
COc1c(N2CCN(C(=S)NCc3ccccc3)C(C)C2)c(F)cc2c(=O)c(C(=O)O)cn(C3CC3)c12 (stereo not given)	16µM*	?	?	28µM*	32µM*	?	.	POLI cherry-pick=53*
CCOc1ccc(-c2nn(-c3ccccc3)cc2/C=C2\SC(=S)N(C3CCS(=O)(=O)C3)C2=O)cc1 (stereo not given)	14%	-1%	-21%	23%	4%	5%	.
O=C(c1ccccc1)c1cc2ccc(O)cc2oc1=O	-5%	-14%	-5%	22%	8%	4%	15µM*
C/C=C(/C)C#N	.	.	.	.	.	-1%	.
CCCn1c(N)c(N(CCOC)C(=O)c2cc3c(s2)CCCCC3)c(=O)[nH]c1=O	26%	6%	-7%	-3%	-24%	3%	.
SMILES	Pol iota inh	FEN1 inh	Pol kappa inh	POLB inh	Pol eta inh	TDP1 block	PGK validate	others
OC(Cc1ccc2ccccc2n1)c1ccccc1 (stereo not given)	1%	-15%	-8%	.	.	.	.
COc1ccc([N+](=O)[O-])c(S(=O)(=O)c2ccc(Cl)cc2)n1	?	-20%	5%	-23%	-8%	12%	.
COc1cc(/C=N/Nc2nncn2/N=C/c2ccc(O)c(OC)c2)ccc1O	20µM*	?	-8%	2%	-33%	0%	?
C=C(C)C(=O)Nc1ccc(OC(F)(F)C(F)F)c(NC(=O)C(=C)C)c1	4%	-1%	?	32µM*	18µM*	13µM*	6.5µM*
Cc1noc(C)c1-c1nc(Nc2ccc(F)cc2)c2ccccc2n1	.	.	-37%[60.1 µM]	.	.	.	.
Cc1ccc(S(=O)(=O)C(CNC(=O)COc2ccccc2)c2cccs2)cc1 (stereo not given)	1%	-10%	-7%[60.1 µM]	13µM*	-14%	?	?
COCCNC(=O)/C(C#N)=C/c1ccc(O)cc1	20%	20%	4%	1%	-4%	1%	16µM*
C/C(=N\NC(=O)c1ccc([N+](=O)[O-])cc1)c1c(O)cc(C)oc1=O	56%	2%	-20%	12%	-20%	5%	.
Cc1nc2ccccc2c(=O)n1Cc1ccco1	31%	2%	3%	89%	-17%	-1%	.
Cc1ccc(NS(=O)(=O)c2ccc3c(c2)CCC(=O)N3)cc1Cl	.	.	.	.	.	-4%	.
COc1ccc(-c2cc3ccccc3oc2=O)cc1NC(=O)c1ccc(Br)o1	?	10%	8%	?	11µM*	5%	.	POLI cherry-pick=?
COc1ccc2[nH]c3c(C)c4ccncc4c(C)c3c2c1	3.5µM*	2.8µM*	50µM*	1.3µM*	?	6%	.	POLI cherry-pick=7.5*
O=C1c2ccccc2C(=O)N1c1cccc(=O)[nH]1	.	.	.	.	.	2%	.
Cc1csc(N=Nc2ccc(N(C)C)cc2)[n+]1[O-]	.	.	.	.	?	.	13µM*

Source: PubChem BioAssay
